From PubChem BioAssay (NCATS)
Results filed as inconclusive are left out. Unmarked numbers belong to inactive results. Activity calls are given as the source filed them. The call rests on the fitted dose curve; in most records, active means well fitted cell-killing curve with a large enough effect; inconclusive means small, poorly fitted or top-dose-only effect; inactive means no such curve, though single readings can be large or run the other way. Where a SMILES comes first, the peptide text is derived from it. [ ]: non-standard residue; d: D form. pGlu = O=C1CC[C@@H](C(=O)O)N1

Experiment: qHTS of pediatric cancer cell lines to identify multiple opportunities for drug repurposing: Primary screen for LAN-5 cells (AID 1347100)
Conditions: LAN-5 neuroblastoma viability, CellTiter-Glo luminescence, 48 h; series mostly up to 46 µM; activity change, negative = cytotoxic: at the top concentration
Text: Drug repurposing or repositioning has been offered as a strategy for drug development in oncology programs. This approach has special potential for childhood cancers and other rare or orphan diseases, where the expected return on new drug development has been a disincentive to pharmaceuticals.
In this project we exploit the poly-pharmacology of drugs to discover new indications via phenotypic screening of a panel of 19 well-characterized cell lines derived from solid tumors seen in children and adolescents. The goal is to identify approved drugs with previously unrecognized anticancer properties that has the potential to reveal new mechanisms and biological processes involved in carcinogenesis or drug resistance. We employed a titration-based paradigm (quantitative high-throughput screening or qHTS), where all compounds were tested at multiple concentrations for their effect on cell viability. Concentration-response curves (CRCs) were derived directly from the primary screen, and both potency and efficacy values were used to identify compounds with robust bioactivity profiles. We screened the NIH Chemical Genomics Center (NCGC) Pharmaceutical Collection (NPC) and Mechanism Interrogation Plate (MIPE) small molecule collections of approved and investigational compounds against these cell lines; and measured metabolically active cells after 48 hours of compound treatment as a proxy for cell viability.
Assay Submitter: Nathalia J. Martinez, National Center for Advancing Translational Sciences, National Institutes of Health, Rockville, MD, USA; email: natalia.martinez@nih.gov
[1] Shen, M et al. Quantitative high-throughput phenotypic screening of pediatric cancer cell lines identifies multiple opportunities for drug repurposing. Oncotarget 2017 Dec 19;9(4):4758-4772. PMID 29435139.
The cells were obtained from University of North Carolina (UNC), Pediatric Preclinical Testing Program (PPT), and Coriell Institute (CI).
qHTS cell viability assay:
Cells were assayed in growth media at a density of 500-1,000 cells/well. Five microliters of cells were dispensed into 1,536-well, white, solid-bottom, TC-treated plates (Greiner Bio One) using a multidrop dispenser and incubated at 37 degrees C, 5% CO2, under a humidified atmosphere for 5 hours. Twenty-three nanoliters of compounds and controls (neutral control DMSO or positive control bortezomib at final concentration of 2.3 µM) were subsequently transferred by Kalypsys pintool. For primary screens, the MIPE collection was tested at 11-point dilutions (final concentrations range from 0.78 nM to 46 µM) and the NPC collection at 8-point dilutions (final concentrations range from 0.59 nM to 46 µM). Compounds tested in follow-up screens were assayed at 11-point dilutions. Cells were incubated for 48 hours, followed by addition of 3 µL of CellTiter-Glo (Promega). After a 15 min incubation at room temperature, samples were analyzed for luminescence intensity using a ViewLux High-throughput CCD imager equipped with clear filters.
Potency means the concentration at half of the fitted maximal effect.

Row | SMILES | activity change, negative = cytotoxic | Potency
1 | N=C(N)c1ccc(OCCCOc2ccc(C(=N)N)cc2)cc1 | -15.3% | –
2 | COCCc1ccc(OCC2CO2)cc1 (stereo not given) | 4.56% | –
3 | CCOC(=O)C(=O)CCc1ccccc1 | 7.4% | –
4 | Cc1ccc(C(=O)C(=O)O)cc1C | 6.3% | –
5 | CCOC(=O)Cn1cccc1-c1nc(-c2ccc(OC)cc2)c(-c2ccc(OC)cc2)s1 | -15.5% | –
6 | CN1C(=O)CC(C)(c2ccccc2)C1=O (stereo not given) | 1.53% | –
7 | C[C@@H](C1=C(CCN(C)C)Cc2ccccc21)c1ccccn1 | -10.3% | –
8 | COc1cc(C(=O)NC2CCCNC2)cc(OC)c1OC (stereo not given) | 8.07% | –
9 | COc1ccc(CCC(C)=O)cc1 | -3.01% | –
10 | CCOc1ccccc1OCC1CNCCO1 (stereo not given) | 12.9% | –
11 | Cc1c(N)cccc1C(F)(F)F | 7.43% | –
12 | O=C(CCOCCOCCOCCOCCC(=O)Nc1c(I)cc(I)c(C(=O)O)c1I)Nc1c(I)cc(I)c(C(=O)O)c1I | 14.6% | –
13 | C/C(=C(/OCCOc1ccc(Cl)cc1)c1ccc(Cl)cc1Cl)n1ccnc1 | -21.9% | –
14 | CO/N=C(\C(=O)O)c1csc(NC(=O)CCl)n1 | 23.1% | –
15 | O=[N+]([O-])c1nccn1CO[C@@H](CO)[C@H](O)CO | -4.9% | –
16 | CO/N=C(/C(=O)N[C@@H]1C(=O)N2C(C(=O)[O-])=C(C[n+]3ccn4ncccc43)CS[C@H]12)c1nsc(N)n1 | 15% | –
17 | CC(C)(C)C(=O)OCOC(=O)C1N2C(=O)CC2S(=O)(=O)C1(C)C (stereo not given) | 2.45% | –
18 | CC(CC(C#N)(c1ccccc1)C(C)C)N(C)C (stereo not given) | -5.92% | –
19 | CCCCC(O)/C=C(C)/C=C/C=C/C(=O)N1CCCC1=O (stereo not given) | 22.2% | –
20 | COc1ccccc1N1CCN(CC(O)COc2cc(OC)c(OC)c(OC)c2)CC1 (stereo not given) | 15.3% | –

Row | SMILES | activity change, negative = cytotoxic | Potency
21 | CCNC(=O)[C@@H]1CCCN1C(=O)[C@H](CCCN=C(N)N)NC(=O)[C@H](CC(C)C)NC(=O)CNC(=O)[C@H](Cc1ccc(O)cc1)NC(=O)[C@H](CO)NC(=O)[C@H](Cc1c[nH]c2ccccc12)NC(=O)[C@H](Cc1cnc[nH]1)NC(=O)[C@@H]1CCC(=O)N1 ([pGlu]HWSYGLRP-NHEt) | 8.12% | –
22 | CC(C)(Oc1ccc(Cl)cc1)C(=O)OCCCOC(=O)C(C)(C)Oc1ccc(Cl)cc1 | -18.3% | –
23 | COc1ccc2nc(SCc3ncc(C)c(OC)c3C)[nH]c2c1 | 4.42% | –
24 | O=C1OC2(c3ccccc31)c1cc(I)c(O)c(I)c1Oc1c2cc(I)c(O)c1I | -20.9% | –
25 | OCCc1ccccc1 | -2.11% | –
26 | Nc1ccc(C(=O)N2CC3CC(CN(Cc4ccccc4)C3)C2)cc1 | 41.2% | –
27 | CC(=O)CC/C=C(\C)CC/C=C(\C)CC/C=C(\C)CCC=C(C)C | 13.5% | –
28 | CC(=O)c1cc2ccccc2s1 | 4.9% | –
29 | CCCC(=O)O[C@]1(C(=O)COC(=O)CC)CC[C@H]2[C@@H]3CCC4=CC(=O)CC[C@]4(C)[C@H]3[C@@H](O)C[C@@]21C | 2.21% [at 16.1 µM] | –
30 | NCC[C@H](O)C(=O)N[C@@H]1C[C@H](N)[C@@H](O[C@H]2O[C@H](CN)[C@@H](O)[C@H](O)[C@@H]2O)[C@H](O)[C@@H]1O[C@H]1O[C@H](CO)[C@@H](O)[C@H](N)[C@@H]1O | 0.172% [at 0.597 µM] | –
31 | C[N+]1(C)CCC(OC(=O)C(O)(c2ccccc2)C2CCCC2)C1 (stereo not given) | 26.9% | –
32 | CC(=O)N(CC(=O)N(C)C)c1ccccc1 | -12.3% | –
33 | CC(NN)c1ccccc1 (stereo not given) | 17.6% [at 16.1 µM] | –
34 | Cc1cc(O)c2c(O)c3c(O)cccc3cc2c1 | -5.37% | –
35 | CC(NCCC(c1ccccc1)c1ccccc1)c1ccccc1 (stereo not given) | – | 23.7 µM (active)
36 | Cn1cc(S(C)=O)c(=O)c2ccc(F)cc21 (stereo not given) | 16.1% | –
37 | CC(CCc1ccc2c(c1)OCO2)NN (stereo not given) | 8.41% | –
38 | Nc1cccc2c(N)cccc12 | -21.6% [at 92.7 µM] | –
39 | O=C(c1ccco1)N1CCNCC1 | -9.93% | –
40 | CC[C@@]1(O)C(=O)OCc2c1cc1n(c2=O)Cc2c-1nc1ccccc1c2/C=N/OC(C)(C)C | – | 0.0211 µM (active)
